KinaseGlo FLuc = blocks Kinase-Glo luciferase, a counter-screen artifact | hit rate 0.28% among 200,000 | Potency, µM (highest dose often 38.3 µM), actives largely listed as inhibitors | Kinase-Glo luciferase, ATP luminescence, 8 min | Q27757; note: nearly all actives have a fitted effect of over 60% in size
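Luminescence was the read-out, taken after 8-minute incubation at ambient temperature. Luciferase turned over luciferin with 10 uM ATP in imidazole pH 7.2 buffer containing KCl, MgCl2, Tween 20 and BSA.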
RORg inh = inhibitors of mouse ROR gamma transcriptional activity | Drosophila S2 Gal4-RORgamma UAS-luciferase reporter, 20 h | Potency, µM (doses to about 53.6 µM), usual class: inhibitors | hit rate 5.4% among 310,000 | AID 2551 | P51450; note: nearly all actives have a fitted effect of over 60% in size
Target sequence (P51450 whole entry, looked up, the tested form may be a part): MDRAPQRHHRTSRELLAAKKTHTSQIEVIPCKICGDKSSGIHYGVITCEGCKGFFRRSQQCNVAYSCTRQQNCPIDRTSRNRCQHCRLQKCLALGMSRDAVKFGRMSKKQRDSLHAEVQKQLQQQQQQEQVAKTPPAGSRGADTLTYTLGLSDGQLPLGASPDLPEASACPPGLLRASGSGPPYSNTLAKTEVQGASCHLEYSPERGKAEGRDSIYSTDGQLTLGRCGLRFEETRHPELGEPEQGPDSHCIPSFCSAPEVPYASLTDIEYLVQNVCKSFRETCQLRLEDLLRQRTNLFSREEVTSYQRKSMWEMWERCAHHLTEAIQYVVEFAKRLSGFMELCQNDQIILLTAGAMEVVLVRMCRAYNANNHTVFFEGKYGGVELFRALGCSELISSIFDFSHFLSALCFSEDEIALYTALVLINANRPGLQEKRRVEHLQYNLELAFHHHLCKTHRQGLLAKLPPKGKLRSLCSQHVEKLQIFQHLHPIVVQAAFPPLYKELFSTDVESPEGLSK
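Schneider cells (Drosophila), stable Gal4 DBD–ROR gamma + UAS-luc; 1 hr cmpd preincubation; Cu2+ induction 700 uM final; 20 hr ambient; luminescence.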
Gal4-VP16 FLuc = inhibits Gal4-VP16 luciferase reporter, ROR gamma counter-screen; hit rate 3.5% among 310,000; Potency, µM (top dose mostly 53.6 µM), most hits filed as inhibitors; Drosophila S2 Gal4-VP16 UAS-luciferase, luminescence, 20 h;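 note: Gal4-VP16 expression switched on by copper sulfate through the metallothionein promoter; nearly all actives have a fitted effect of over 50% in size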
A number is an active result; . = inactive; ? = inconclusive; / = no result given; [ ] = another dose, or the depositor's remark. Only some compounds are listed: those with a hit (about 6.4% of all), similar ones and a draw of the others. Calls come from the whole dose curve; as a rule, active = well fitted curve in the direction sought with a large enough effect; inconclusive = small, poorly fitted or top-dose-only effect, or another doubt; inactive = no such curve, though single readings can be large; an effect the other way counts as inactive or inconclusive.

SMILES	KinaseGlo FLuc	RORg inh	Gal4-VP16 FLuc
CC1(C)C(c2cccs2)=[N+]([O-])C2(CCCCC/C2=N\NC(N)=S)N1O (centres undefined)	.	0.631µM	.
O=S(=O)(c1ccccc1)c1ccc(N2CCCCCC2)cc1	/	?	.
O=C(Cn1cncn1)N/N=C/c1ccncc1	/	.	.
COc1ccccc1C(=O)N/C(N)=N/c1nc2ccccc2o1	.	8.91µM	?
O=C(Cc1ccc(Cl)cc1)NNC(=O)c1ccco1	/	.	.
Cc1ccc(S(=O)(=O)CC(CN2CCOCC2)N2CCOCC2)cc1 (centres undefined)	.	.	.
O=C(CCC(=O)N/N=C/c1ccco1)N/N=C/c1ccco1	/	.	.
CCOC(=O)N1CCN(C(=O)/C(=C/c2cccs2)NC(=O)c2cccs2)CC1	.	.	.
O=C(Nc1cnn(Cc2ccc(F)cc2)c1)c1noc2c1CCCC2	.	?	.[10 µM]
Cc1cccc(-c2nnc(NC(=O)c3ccc(Cl)cc3)o2)c1	.	1.41µM	1.41µM
S=C(Nc1ccccc1)Nc1ccc(OCc2ccccc2)cc1	.	11µM	.
Cc1ccc(NC(=O)NCCN2CCCCC2)cc1C	/	.	.
O=C(NC1CCCC1)O[C@@H]1C(=O)c2cc(Br)ccc2O[C@H]1c1ccc2c(c1)OCO2	.	.	.
CC1=CC(C)(C)NC(=S)N1c1ccc2ccccc2c1	.	3.5µM	6.3µM
CC(C)CC(=O)N1CCN(C(=O)c2ccc(F)cc2)CC1	/	.	.
Cc1nnc(NC(=O)c2ccccc2NC(=O)c2ccccc2)s1	/	18µM	.
CCNC(=S)NN(c1ccccc1)c1ccccc1	.	7.9µM	?
Cc1ccccc1C(=O)NCCCc1ccccc1	.	.	.
CCCCCCN1CC(O)=C(c2ccccc2)C1=N	.	.	.
COc1ccc(/C=C/C(=O)c2ccc(O)cc2O)cc1	.	0.04µM	?
S=c1[nH]nc(-c2ccc(Br)cc2)n1Cc1ccco1	.	1.4µM	2.5µM
CN(c1ccc(C(=O)Nc2ccc(Cl)cn2)cc1)S(=O)(=O)c1ccccc1	.	.	?
Cc1cc(C(=O)Nc2cc(C(C)(C)C)on2)c(C)o1	/	10µM	.
O=C(NC1CCCC1)C1CCN(C(=O)c2ccc(Cl)cc2Cl)CC1	/	.	.
Oc1ccccc1/C=N/n1c(-c2ccccc2)n[nH]c1=S	/	11.2µM	.
SMILES	KinaseGlo FLuc	RORg inh	Gal4-VP16 FLuc
Cc1cc(NC(=O)c2ccccc2)sc1C	11µM	.	?
CC(=O)OC[C@@]12C(=O)[C@@H](O)[C@@H](C)[C@]3(C[C@@H](c4ccoc4)O[C@@H]3OC(C)=O)[C@H]1CCC[C@]21CO1	.	.	.
Cc1cc(C(F)(F)F)nc(CCNC(=O)C2CCC(=O)N(Cc3cccc(F)c3)C2)n1 (centres undefined)	/	.	.
CC(=O)CSc1nc2cc3c(cc2cc1C#N)OCCO3	4.5µM	.	.[10 µM]
O=C(c1cc(-c2ccc(Br)cc2)n[nH]1)N1CCN(C(=O)c2ccccc2Br)CC1	/	.	.
NC(=O)c1ccccc1-c1nc(-n2ccnc2)c2ccccc2n1	/	.	.
COc1ccc(N(CC(=O)NC2CCCCCC2)S(=O)(=O)c2ccccc2)cc1Cl	/	.	.
CNC(=O)c1cccc(NC(=O)c2ccccc2OCc2ccccc2)c1	/	.	.
COc1cc(OC)cc(C(=O)Nc2ccc(Nc3ccccc3)cc2)c1	/	.	.
Cc1nc2ccc(NC(=S)N3CCCC3)cc2nc1C	.	.	.
Cc1ccc(/C=N/NC(=O)Cc2c[nH]c3ccccc23)c(C)c1	.	.	.
CCn1nc(C)c(CNCc2cn[nH]c2-c2cc3ccccc3o2)c1C	/	.	.
Cc1ccc(C(=O)CSc2nccn2-c2ccccc2)cc1	.	10µM	?
O=C(N/N=C/c1cc([N+](=O)[O-])ccc1O)c1cccc2ccccc12	/	2.82µM	2.24µM
COc1cc(NC(=S)NC(=O)c2ccccc2F)ccc1NC(=O)c1cccs1	.	?	.
O=C(NCCCCN1CCOCC1)c1cc2ccccc2o1	/	.	.
Cc1cc(Nc2ccccc2)n(-c2ccccc2)n1	.	.	.
CC[C@H](C)[C@H](NC(=O)[C@H](CC(=O)O)NC(=O)[C@H](CC(C)C)NC(=O)[C@H](Cc1cnc[nH]1)NC(=O)[C@H](C)NC(=O)[C@H](Cc1ccccc1)NC(=O)[C@H](Cc1ccc(O)cc1)NC(=O)[C@@H](NC(=O)[C@H](C)NC(=O)[C@H](CCC(=O)O)NC(=O)[C@H](CCC(=O)O)NC(=O)[C@H](CC(=O)O)NC(=O)CCC(=O)O)C(C)C)C(=O)N[C@H](C(=O)N[C@@H](Cc1c[nH]c2ccccc12)C(=O)O)[C@@H](C)CC	/	.	.
O=C(Nc1ccc(C2SCCS2)cc1)c1ccccc1	/	.	.
O=C(O)c1ccc(-c2ncc[nH]2)cc1	.	?	.
CCOCCCNS(=O)(=O)c1ccc(NC(=O)Cc2c(F)cccc2Cl)cc1	/	.	.
Cc1ccc(NC(=O)COC(=O)CCC(=O)c2ccc(Cl)cc2)cc1S(=O)(=O)N(C)C	/	.	.
S=C1NC2=C(CCC/C2=C\c2ccc(Cl)cc2)C(c2ccc(Cl)cc2)N1 (centres undefined)	/	.	?
COc1ccc(CCN(C)CC(O)c2ccccc2)cc1OC (centres undefined)	.	.	.
O=C(O)C[C@@H]1C(=O)O[C@@H]2C(COC(=O)c3cc(O)c(O)c(O)c3)O[C@@H](OC(=O)c3cc(O)c(O)c(O)c3)[C@@H](OC(=O)c3cc(O)c(O)c4c3[C@H]1[C@H](O)C(=O)O4)[C@H]2OC(=O)c1cc(O)c(O)c(O)c1 (some centres undefined)	/	.	.
SMILES	KinaseGlo FLuc	RORg inh	Gal4-VP16 FLuc
Cc1nc2c(-c3ccccc3)cnn2c(N)c1-c1ccccc1	/	0.79µM	?
CC1CC(C)CN(C(=S)SCc2nc(N)nc(Nc3ccccc3)n2)C1 (centres undefined)	/	5.6µM	?
COc1cccc(/C=N/NC(=O)Cn2nc(C)c([N+](=O)[O-])c2C)c1O	/	0.355µM	0.794µM
O=C(CSc1ccccn1)N/N=C/c1cc([N+](=O)[O-])ccc1O	/	2µM	7.08µM
O=S1(=O)N=C(N2CCOCC2)c2ccccc21	.	.[10 µM]	.
Cn1c(CCNC(=O)c2ccc(F)cc2)nc2ccccc21	.	.	.
CCOC(=O)CON1C(=O)C(=O)N(OCC(=O)OCC)C2CCCCC21 (centres undefined)	.	.	.
CC(C)(/C=N/NC(=O)CSCc1ccc(Cl)cc1)CCC#N	.	.	.
COc1ccccc1NC(=O)CSc1nccn1Cc1ccccc1	/	.	.
CCOc1ccc(/C=N/Nc2nc(=O)[nH]nc2C)cc1OC	/	13µM	.
O=C(NC1CC2CCCC(C1)N2S(=O)(=O)c1ccccc1)c1ccccc1 (centres undefined)	.	?	12.6µM

Screening data from PubChem.
